Data from the supplement of paper PMC11732987, “Enantioselective OTUD7B fragment discovery through chemoproteomics screening and high-throughput optimisation” (Communications Chemistry, 2025).

Key:
Assay in all cases: log2 ratio of Biotin-Ahx-Ub-VS probe labelling (fragment/DMSO); higher = less target engagement (more negative = stronger competition), active = hit call of the paper (q ≤ 0.05, log2 ratio ≤ -1)
Conditions in all cases: compound concentration: 200 uM; treatment time: 3 h
USP34 = USP34 (UniProt Q70CQ2)
Summary of the method: (§1)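 HEK293T lysate in Tris/CHAPS/IGEPAL buffer with protease inhibitors (495 µg per sample) was given fragment at 200 µM or vehicle for 3 h, in triplicate. It then received Biotin-Ahx-Ub-VS at 0.5 µM final for 1 h. Labelled DUBs were NeutrAvidin-enriched, digested with LysC and trypsin, and run by diaPASEF LC-MS/MS. Values are average log2 fragment/vehicle ratios by unpaired t-test on global-median-normalised Spectronaut quantities of proteins with ≥2 unique peptides.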

USP36 = biological target: T1, USP36 (UniProt Q9P275)
T1 sequence (whole entry): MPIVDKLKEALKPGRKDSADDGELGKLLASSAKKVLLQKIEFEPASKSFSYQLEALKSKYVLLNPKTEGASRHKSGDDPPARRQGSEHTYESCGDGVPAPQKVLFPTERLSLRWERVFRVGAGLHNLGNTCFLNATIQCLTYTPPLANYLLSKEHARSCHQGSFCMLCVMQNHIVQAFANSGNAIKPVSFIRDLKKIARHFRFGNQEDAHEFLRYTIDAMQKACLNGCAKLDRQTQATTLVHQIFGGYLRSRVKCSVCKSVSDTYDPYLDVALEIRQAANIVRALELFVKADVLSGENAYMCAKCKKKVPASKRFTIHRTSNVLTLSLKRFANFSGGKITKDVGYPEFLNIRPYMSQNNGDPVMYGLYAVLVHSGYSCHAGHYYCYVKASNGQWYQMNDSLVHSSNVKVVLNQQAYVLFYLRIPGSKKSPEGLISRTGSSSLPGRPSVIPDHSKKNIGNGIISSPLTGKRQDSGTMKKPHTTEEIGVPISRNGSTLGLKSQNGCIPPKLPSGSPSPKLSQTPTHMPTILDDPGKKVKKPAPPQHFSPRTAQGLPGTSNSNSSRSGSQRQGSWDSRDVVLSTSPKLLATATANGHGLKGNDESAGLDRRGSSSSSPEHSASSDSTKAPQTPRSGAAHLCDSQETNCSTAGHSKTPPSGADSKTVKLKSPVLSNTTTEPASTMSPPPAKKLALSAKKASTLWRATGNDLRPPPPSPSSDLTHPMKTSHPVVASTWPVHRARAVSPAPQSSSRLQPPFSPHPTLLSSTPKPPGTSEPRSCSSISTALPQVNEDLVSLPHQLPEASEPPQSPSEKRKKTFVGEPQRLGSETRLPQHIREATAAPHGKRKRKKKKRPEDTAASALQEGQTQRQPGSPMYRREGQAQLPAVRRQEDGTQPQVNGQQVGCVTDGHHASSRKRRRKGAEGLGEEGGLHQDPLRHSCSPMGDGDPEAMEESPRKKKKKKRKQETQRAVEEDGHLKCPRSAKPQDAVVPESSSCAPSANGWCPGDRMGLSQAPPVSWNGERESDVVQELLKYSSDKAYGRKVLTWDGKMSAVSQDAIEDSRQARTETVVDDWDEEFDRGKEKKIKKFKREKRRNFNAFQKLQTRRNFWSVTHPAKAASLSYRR
Summary of the method: as §1

USP38 = biological target: T2, USP38 (UniProt Q8NB14)
T2 sequence (whole entry): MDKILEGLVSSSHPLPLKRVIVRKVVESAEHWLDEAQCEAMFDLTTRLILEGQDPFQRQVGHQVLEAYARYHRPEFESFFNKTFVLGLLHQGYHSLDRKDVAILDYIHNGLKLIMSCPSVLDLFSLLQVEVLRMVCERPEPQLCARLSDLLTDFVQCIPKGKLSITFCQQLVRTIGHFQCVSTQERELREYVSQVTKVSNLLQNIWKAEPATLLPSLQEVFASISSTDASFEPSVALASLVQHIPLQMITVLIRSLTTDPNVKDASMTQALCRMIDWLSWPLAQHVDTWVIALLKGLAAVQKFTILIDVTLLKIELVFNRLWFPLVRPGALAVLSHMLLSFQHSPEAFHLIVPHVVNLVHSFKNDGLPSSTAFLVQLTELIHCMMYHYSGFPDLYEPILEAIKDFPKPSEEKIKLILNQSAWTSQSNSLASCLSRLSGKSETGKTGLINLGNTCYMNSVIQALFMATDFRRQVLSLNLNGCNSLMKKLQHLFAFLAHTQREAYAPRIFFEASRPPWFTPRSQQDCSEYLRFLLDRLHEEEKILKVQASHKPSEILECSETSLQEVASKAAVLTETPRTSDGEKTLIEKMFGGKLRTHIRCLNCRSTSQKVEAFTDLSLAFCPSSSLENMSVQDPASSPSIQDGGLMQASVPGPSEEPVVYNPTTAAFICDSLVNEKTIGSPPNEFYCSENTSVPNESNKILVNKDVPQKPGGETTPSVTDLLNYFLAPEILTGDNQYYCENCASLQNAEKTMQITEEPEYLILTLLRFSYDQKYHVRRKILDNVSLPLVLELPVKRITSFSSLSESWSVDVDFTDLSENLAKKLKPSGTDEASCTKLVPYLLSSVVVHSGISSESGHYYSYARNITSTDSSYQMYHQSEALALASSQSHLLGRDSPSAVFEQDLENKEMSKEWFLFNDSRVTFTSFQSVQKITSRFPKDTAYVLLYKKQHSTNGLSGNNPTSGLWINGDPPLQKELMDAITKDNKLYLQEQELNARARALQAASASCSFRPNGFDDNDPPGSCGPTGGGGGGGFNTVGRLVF
Summary of the method: as §1

USP39 = biological target: T3, USP39 (UniProt Q53GS9)
T3 sequence (whole entry): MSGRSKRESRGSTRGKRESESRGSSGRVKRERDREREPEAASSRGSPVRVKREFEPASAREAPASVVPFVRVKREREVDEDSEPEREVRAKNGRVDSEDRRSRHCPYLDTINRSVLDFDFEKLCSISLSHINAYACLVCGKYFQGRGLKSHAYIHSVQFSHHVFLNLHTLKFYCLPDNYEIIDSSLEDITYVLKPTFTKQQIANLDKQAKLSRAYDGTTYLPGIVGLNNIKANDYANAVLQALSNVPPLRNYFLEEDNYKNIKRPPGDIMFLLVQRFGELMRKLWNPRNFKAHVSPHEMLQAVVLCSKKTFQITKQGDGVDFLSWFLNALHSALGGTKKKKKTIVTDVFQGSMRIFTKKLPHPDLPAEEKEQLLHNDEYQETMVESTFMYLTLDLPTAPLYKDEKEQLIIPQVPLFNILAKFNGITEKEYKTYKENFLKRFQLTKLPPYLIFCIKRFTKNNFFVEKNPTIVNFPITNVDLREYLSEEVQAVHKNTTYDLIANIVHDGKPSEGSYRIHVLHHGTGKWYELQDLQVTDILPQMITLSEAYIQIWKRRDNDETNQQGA
Summary of the method: as §1

USP4 = biological target: T4, USP4 (UniProt Q13107)
T4 sequence (whole entry): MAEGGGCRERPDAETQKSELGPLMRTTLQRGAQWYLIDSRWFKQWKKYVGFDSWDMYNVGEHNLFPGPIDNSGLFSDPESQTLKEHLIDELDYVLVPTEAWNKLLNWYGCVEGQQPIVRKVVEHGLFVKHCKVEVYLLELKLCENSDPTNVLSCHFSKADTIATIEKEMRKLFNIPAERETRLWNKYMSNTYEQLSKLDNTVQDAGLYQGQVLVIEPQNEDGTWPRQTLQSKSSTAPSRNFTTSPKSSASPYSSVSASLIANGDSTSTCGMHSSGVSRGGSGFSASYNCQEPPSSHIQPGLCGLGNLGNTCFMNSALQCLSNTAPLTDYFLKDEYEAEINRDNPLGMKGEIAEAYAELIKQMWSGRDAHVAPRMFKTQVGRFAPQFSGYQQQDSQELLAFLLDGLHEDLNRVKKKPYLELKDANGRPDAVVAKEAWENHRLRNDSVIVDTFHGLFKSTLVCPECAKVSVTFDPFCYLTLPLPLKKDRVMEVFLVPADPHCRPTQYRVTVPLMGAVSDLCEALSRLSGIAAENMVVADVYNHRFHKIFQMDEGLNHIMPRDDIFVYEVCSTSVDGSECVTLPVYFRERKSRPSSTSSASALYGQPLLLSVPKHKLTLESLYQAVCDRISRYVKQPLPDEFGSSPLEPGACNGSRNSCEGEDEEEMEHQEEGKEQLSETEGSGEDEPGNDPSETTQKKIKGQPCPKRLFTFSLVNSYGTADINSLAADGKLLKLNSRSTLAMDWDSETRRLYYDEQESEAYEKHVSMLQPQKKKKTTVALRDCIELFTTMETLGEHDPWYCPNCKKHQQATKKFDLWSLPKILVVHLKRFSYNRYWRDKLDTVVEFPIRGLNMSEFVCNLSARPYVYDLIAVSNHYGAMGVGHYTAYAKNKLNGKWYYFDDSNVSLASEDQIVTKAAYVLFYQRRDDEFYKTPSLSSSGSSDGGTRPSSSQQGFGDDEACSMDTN
Summary of the method: as §1

Measured: log2 ratio of Biotin-Ahx-Ub-VS probe labelling

Sequence of USP34 (Q70CQ2 whole entry, the tested form may be a part): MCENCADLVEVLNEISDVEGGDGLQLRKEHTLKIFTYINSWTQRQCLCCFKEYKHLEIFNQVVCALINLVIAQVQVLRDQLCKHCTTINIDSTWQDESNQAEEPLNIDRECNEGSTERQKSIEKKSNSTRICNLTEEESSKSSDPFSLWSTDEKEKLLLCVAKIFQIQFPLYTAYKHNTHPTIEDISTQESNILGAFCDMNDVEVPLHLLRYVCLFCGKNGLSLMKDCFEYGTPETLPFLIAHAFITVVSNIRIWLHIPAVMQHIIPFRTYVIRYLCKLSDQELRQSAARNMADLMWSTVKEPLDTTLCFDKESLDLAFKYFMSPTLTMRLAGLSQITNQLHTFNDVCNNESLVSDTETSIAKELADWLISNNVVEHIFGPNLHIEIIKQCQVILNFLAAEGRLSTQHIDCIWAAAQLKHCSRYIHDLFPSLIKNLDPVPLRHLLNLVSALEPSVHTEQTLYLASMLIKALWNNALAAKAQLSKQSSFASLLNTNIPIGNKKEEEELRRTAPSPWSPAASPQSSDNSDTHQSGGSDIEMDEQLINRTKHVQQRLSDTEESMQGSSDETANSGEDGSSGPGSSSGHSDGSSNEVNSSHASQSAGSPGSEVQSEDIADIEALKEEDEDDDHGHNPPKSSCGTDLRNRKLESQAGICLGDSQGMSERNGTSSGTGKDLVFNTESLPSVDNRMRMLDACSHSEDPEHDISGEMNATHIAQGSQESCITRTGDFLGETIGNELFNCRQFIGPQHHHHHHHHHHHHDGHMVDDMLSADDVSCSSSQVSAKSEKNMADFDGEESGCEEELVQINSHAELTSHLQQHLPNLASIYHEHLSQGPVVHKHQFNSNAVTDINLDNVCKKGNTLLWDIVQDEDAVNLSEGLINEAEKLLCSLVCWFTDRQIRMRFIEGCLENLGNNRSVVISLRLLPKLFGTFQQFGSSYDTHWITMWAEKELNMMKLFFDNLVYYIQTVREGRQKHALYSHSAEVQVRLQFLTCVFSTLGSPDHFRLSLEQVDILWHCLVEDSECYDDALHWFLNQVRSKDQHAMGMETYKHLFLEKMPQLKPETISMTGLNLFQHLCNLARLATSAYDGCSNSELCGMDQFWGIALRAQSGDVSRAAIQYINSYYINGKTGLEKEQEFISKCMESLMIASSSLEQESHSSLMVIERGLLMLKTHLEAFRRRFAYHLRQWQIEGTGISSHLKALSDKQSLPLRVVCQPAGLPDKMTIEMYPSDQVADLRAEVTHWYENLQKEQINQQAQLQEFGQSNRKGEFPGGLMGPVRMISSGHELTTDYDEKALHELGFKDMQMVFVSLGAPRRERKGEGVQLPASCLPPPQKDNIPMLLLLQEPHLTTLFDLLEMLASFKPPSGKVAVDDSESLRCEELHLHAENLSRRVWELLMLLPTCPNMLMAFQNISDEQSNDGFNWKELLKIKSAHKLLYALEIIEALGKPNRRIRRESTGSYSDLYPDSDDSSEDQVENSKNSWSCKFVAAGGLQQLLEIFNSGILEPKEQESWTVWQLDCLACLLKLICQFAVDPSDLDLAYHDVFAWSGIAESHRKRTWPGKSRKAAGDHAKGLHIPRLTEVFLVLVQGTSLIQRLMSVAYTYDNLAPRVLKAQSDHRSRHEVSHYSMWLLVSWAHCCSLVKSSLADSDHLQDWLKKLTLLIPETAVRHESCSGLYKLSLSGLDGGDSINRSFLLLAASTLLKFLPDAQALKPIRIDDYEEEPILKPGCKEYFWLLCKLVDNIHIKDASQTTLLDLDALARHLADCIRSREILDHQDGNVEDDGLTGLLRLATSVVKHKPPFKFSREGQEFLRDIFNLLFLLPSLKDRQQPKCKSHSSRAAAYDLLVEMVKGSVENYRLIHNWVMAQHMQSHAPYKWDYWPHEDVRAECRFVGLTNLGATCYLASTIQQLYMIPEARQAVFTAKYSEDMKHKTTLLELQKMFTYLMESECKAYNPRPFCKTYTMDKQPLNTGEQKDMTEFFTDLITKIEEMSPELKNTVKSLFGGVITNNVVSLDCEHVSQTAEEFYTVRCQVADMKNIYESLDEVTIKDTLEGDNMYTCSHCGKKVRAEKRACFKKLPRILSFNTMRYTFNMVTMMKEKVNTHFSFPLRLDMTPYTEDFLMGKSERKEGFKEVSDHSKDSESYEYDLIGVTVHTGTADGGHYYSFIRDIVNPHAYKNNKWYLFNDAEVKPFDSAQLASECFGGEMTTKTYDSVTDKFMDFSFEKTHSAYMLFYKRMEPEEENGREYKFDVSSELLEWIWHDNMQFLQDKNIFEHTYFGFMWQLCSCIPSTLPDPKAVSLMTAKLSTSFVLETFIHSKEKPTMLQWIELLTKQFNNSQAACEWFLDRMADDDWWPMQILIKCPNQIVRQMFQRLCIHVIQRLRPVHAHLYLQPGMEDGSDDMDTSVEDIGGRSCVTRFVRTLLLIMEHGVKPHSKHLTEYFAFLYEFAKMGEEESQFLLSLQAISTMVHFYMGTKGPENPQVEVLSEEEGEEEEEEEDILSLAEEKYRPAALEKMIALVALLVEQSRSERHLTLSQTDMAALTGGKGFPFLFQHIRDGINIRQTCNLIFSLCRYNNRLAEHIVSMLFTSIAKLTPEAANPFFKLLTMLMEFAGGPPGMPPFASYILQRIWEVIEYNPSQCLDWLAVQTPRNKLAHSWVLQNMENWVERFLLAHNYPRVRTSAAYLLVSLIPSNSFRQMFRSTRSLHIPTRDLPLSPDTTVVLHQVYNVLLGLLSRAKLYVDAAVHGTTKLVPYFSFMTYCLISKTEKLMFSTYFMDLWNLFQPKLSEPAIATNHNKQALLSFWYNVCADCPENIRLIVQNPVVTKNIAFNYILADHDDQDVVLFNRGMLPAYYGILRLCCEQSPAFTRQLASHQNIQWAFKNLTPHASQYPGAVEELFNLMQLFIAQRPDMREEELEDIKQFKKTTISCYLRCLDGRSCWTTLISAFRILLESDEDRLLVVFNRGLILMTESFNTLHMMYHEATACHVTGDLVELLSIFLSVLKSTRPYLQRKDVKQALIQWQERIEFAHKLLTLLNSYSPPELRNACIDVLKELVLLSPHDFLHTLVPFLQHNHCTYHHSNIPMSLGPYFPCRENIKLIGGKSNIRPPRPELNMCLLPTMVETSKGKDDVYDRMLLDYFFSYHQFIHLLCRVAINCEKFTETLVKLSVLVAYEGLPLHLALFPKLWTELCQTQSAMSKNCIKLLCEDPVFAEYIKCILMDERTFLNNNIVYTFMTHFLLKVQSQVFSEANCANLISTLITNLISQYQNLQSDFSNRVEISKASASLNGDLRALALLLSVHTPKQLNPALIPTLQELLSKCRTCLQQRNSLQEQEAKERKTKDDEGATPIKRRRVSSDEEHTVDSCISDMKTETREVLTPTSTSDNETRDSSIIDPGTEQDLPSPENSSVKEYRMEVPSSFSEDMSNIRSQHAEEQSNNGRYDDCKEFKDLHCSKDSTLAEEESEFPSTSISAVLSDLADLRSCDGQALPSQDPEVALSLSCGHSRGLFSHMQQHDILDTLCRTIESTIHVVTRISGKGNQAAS

O=C(CCl)NCc1cccc(F)c1
inactive: USP34 -0.0351 | USP36 -0.312 | USP38 0.0703 | USP39 -0.114 | USP4 -0.0159
